Assay results taken from PubChem BioAssay AID1159580 (chemical genetic matrix, 2015).
Where “and” joins values, the source holds several entries; their conditions need not be identical. Equal values may be shown once. Hit rate of the full screen: of about 5,500 compounds, about 2,000 (36%) were called active. Inconclusive results (about 18%) are left out. No stated cut-off is given here; in the data, active means normalized growth mostly below about 0.91 (no sharp cut-off); inconclusive means no clear call, values can overlap the other calls; inactive means mostly above about 0.92. Some of the results follow.

Experiment: chemical genetic growth profiling, strain panel (AID 1159580);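 further: tested at 20 µM; growth read once vehicle control cultures reached saturation at 30 °C; 1 = growth at the plate median or of vehicle wells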
Settings: S. cerevisiae deletion strains, growth OD

Measured: normalized growth

CC(C)(C)NCC(O)c1ccccc1Cl (stereo unspecified)
inactive: locus YAL013W, strain DEP1, stronger effect = lower value 0.993 | locus YAL021C, strain ccr4, stronger effect = lower value 1.01 | locus YAL026C, strain drs2, stronger effect = lower value 1.01 | locus YAL030W, strain snc1, stronger effect = lower value 0.979 | locus YAL040C, strain CLN3, stronger effect = lower value 0.966 | locus YBL061C, strain skt5, stronger effect = lower value 0.991 | locus YBR009C, strain hhf1, stronger effect = lower value 0.972 | locus YBR021W, strain FUR4, stronger effect = lower value 0.98 | locus YBR023C, strain chs3, stronger effect = lower value 0.993 | locus YBR171W, strain sec66, stronger effect = lower value 0.989 | locus YBR229C, strain ROT2, stronger effect = lower value 0.95 | locus YBR231C, strain swc5, stronger effect = lower value 0.989 | locus YBR279W, strain paf1, stronger effect = lower value 1 | locus YCL011C, strain gbp2, stronger effect = lower value 0.995 | locus YCL016C, strain dcc1, stronger effect = lower value 0.988 | locus YCL029C, strain bik1, stronger effect = lower value 0.978 | locus YCL061C, strain MRC1 (second series), stronger effect = lower value 1.01 | locus YCL061C, strain MRC1, stronger effect = lower value 0.992 | locus YCL069W, strain vba3, stronger effect = lower value 0.991 | locus YCR088W, strain abp1, stronger effect = lower value 0.99 | locus YDL005C, strain med2, stronger effect = lower value 1.01 | locus YDL035C, strain GPR1, stronger effect = lower value 0.947 | locus YDL040C, strain nat1, stronger effect = lower value 0.979 | locus YDL074C, strain BRE1, stronger effect = lower value 1.01 | locus YDL101C, strain DUN1, stronger effect = lower value 0.987 | locus YDL134C, strain PPH21, stronger effect = lower value 0.98 | locus YDL185W, strain tfp1, stronger effect = lower value 0.991 | locus YDL192W, strain arf1, stronger effect = lower value 0.973 | locus YDR001C, strain nth1, stronger effect = lower value 0.978 | locus YDR069C, strain doa4, stronger effect = lower value 0.988 | locus YDR101C, strain arx1, stronger effect = lower value 0.992 | locus YDR137W, strain rgp1, stronger effect = lower value 1.01 | locus YDR150W, strain NUM1, stronger effect = lower value 0.976 and 1.01 | locus YDR159W, strain sac3, stronger effect = lower value 0.939 | locus YDR162C, strain NBP2, stronger effect = lower value 0.979 | locus YDR195W, strain ref2 0.959 | locus YDR297W, strain sur2, stronger effect = lower value 1.01 | locus YDR318W, strain mcm21, stronger effect = lower value 1 | locus YDR334W, strain swr1, stronger effect = lower value 0.996 | locus YDR335W, strain msn5, stronger effect = lower value 0.991 | locus YDR363W, strain ESC2, stronger effect = lower value 0.999 | locus YDR388W, stronger effect = lower value 0.991 | locus YDR392W, strain spt3, stronger effect = lower value 0.831 | locus YDR502C, strain sam2, stronger effect = lower value 0.965 | locus YEL003W, strain gim4, stronger effect = lower value 0.996 | locus YEL037C, strain rad23, stronger effect = lower value 0.994 | locus YEL061C, strain CIN8 (second series), stronger effect = lower value 0.987 | locus YEL061C, strain CIN8, stronger effect = lower value 0.985 | locus YER002W, strain NOP16, stronger effect = lower value 0.988 | locus YER015W, strain faa2, stronger effect = lower value 0.995 | locus YER016W, strain bim1, stronger effect = lower value 0.989 | locus YER110C, stronger effect = lower value 0.966 | locus YER111C, strain swi4, stronger effect = lower value 0.992 | locus YER155C, strain BEM2 (second series), stronger effect = lower value 0.958 | locus YER155C, strain BEM2, stronger effect = lower value 1 | locus YER167W, strain BCK2, stronger effect = lower value 0.957 | locus YFR010W, strain ubp6, stronger effect = lower value 1 | locus YGL078C, strain dbp3, stronger effect = lower value 0.982 | locus YGL086W, strain mad1, stronger effect = lower value 0.978 | locus YGL167C, strain pmr1, stronger effect = lower value 0.989 | locus YGL173C, strain kem1, stronger effect = lower value 1.01 | locus YGL227W, strain vid30, stronger effect = lower value 0.988 | locus YGL240W, strain doc1, stronger effect = lower value 0.981 | locus YGL248W, strain PDE1, stronger effect = lower value 0.984 | locus YGL253W, strain hxk2, stronger effect = lower value 0.994 | locus YGR078C, strain PAC10, stronger effect = lower value 1.01 and 1.02 | locus YGR135W, strain pre9, stronger effect = lower value 0.979 | locus YGR229C, strain SMI1, stronger effect = lower value 1.01 and 1.03 | locus YGR252W, strain gcn5, stronger effect = lower value 0.898 | locus YHR013C, strain ard1, stronger effect = lower value 0.952 | locus YHR027C, strain rpn1, stronger effect = lower value 0.996 | locus YHR030C, strain SLT2, stronger effect = lower value 0.992 and 0.981 | locus YHR079C, strain IRE1 (second series), stronger effect = lower value 1 | locus YHR079C, strain IRE1, stronger effect = lower value 0.977 | locus YHR094C, strain hxt1, stronger effect = lower value 0.991 | locus YHR129C, strain ARP1, stronger effect = lower value 0.997 | locus YHR142W, strain chs7, stronger effect = lower value 1.02 | locus YHR200W, strain rpn10, stronger effect = lower value 1.01 | locus YIL066C, strain RNR3, stronger effect = lower value 0.978 | locus YIL073C, strain SPO22, stronger effect = lower value 0.972 | locus YIL125W, strain kgd1, stronger effect = lower value 0.989 | locus YIR030C, strain dcg1, stronger effect = lower value 0.983 | locus YJL092W, strain hpr5, stronger effect = lower value 0.997 | locus YJL095W, strain BCK1 (second series), stronger effect = lower value 0.996 | locus YJL095W, strain BCK1, stronger effect = lower value 1.02 and 0.99 | locus YJL115W, strain asf1, stronger effect = lower value 0.987 | locus YJL129C, strain trk1, stronger effect = lower value 1 | locus YJL134W, strain LCB3, stronger effect = lower value 0.981 | locus YJL154C, strain vps35, stronger effect = lower value 0.989 | locus YJL164C, strain tpk1, stronger effect = lower value 1.01 | locus YJL166W, strain qcr8, stronger effect = lower value 0.987 | locus YJL168C, strain set2, stronger effect = lower value 0.995 | locus YJL187C, strain SWE1 (second series), stronger effect = lower value 0.994 | locus YJL187C, strain SWE1, stronger effect = lower value 0.997 | locus YJR043C, strain POL32, stronger effect = lower value 1.03 | locus YJR066W, strain TOR1, stronger effect = lower value 0.921
